Among the test systems are T-47D breast; MDA-MB-435 melanoma; SW-620 colon; HCT-116 colon; HCC-2998 colon; KM12 colon; MCF7 breast; BT-549 breast.
Assay in all cases: NCI-60 one-dose screen, 48 h (100 = growth as untreated, 0 = no growth, -100 = all killed)
Common to all, as to conditions: 10 µM unless noted

The panel holds about 83,000 compounds, 20% with a hit somewhere; the sample as a whole holds those more often.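 Values shown are percent growth following 48 h exposure of cells in 96-well plates to a single concentration of compound; below 10 was considered active.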 A number with no mark means an inactive call. The source made the active and inactive calls.

In the case of `CCOC(=O)C1CN(Cc2ccccc2)C(=O)C1=O` (stereo not given), the growth is 104% with T-47D breast; 98.6% with MDA-MB-435 melanoma; 95% in the experiment on SW-620 colon; 92.9% with HCT-116 colon; 118% with HCC-2998 colon; 108% with KM12 colon.

Turning to `O=C(O)c1ccccc1C(=O)c1ccc(I)cc1`, the growth in the experiment with T-47D breast was 83.1%; in the experiment on MDA-MB-435 melanoma it was 107%; in the experiment with SW-620 colon, 97.4%; with HCT-116 colon it was 99.9%; in the experiment with HCC-2998 colon, 102%; in the experiment with KM12 colon it was 106%.

Take `Oc1ccc(Cl)cc1Sc1cc(Cl)ccc1O`: the growth was 75.8% in the experiment with T-47D breast; 103% with SW-620 colon; 91.3% with MCF7 breast; 86.9% in the experiment on HCT-116 colon; 106% in the experiment with HCC-2998 colon; 106% in the experiment on KM12 colon.

For the compound `Cc1cccc(NCS(=O)(=O)O)c1`, the growth with T-47D breast is 94.1%; in the experiment on MDA-MB-435 melanoma it was 108%; in the experiment with SW-620 colon, 101%; in the experiment with HCT-116 colon, 102%; in the experiment on HCC-2998 colon, 96.9%; in the experiment with KM12 colon, 112%.

Consider `CCC(CC(C)C)Nc1ccc(NC(CC)CC(C)C)cc1` (stereo not given), for which the growth in the experiment on T-47D breast is 69.2%; in the experiment on MDA-MB-435 melanoma, 107%; in the experiment with SW-620 colon, 84.2%; with MCF7 breast, 89.5%; with HCT-116 colon, 59.2%; in the experiment on HCC-2998 colon, 95.6%. Moreover, the growth in the experiment on KM12 colon was 63.2%.

On to `O=c1c(-c2ccc3c(c2)OCO3)coc2c(CO)c(O)ccc12`, for which the growth was 19.2% in the experiment with T-47D breast; 49.9% with MDA-MB-435 melanoma; 38.1% in the experiment with SW-620 colon; 20.6% in the experiment on MCF7 breast; -8.96% (active) in the experiment with HCT-116 colon; 4.46% (active) with HCC-2998 colon. Besides, the growth with KM12 colon was 26.8%.

In the case of `Cc1ccc2[nH]c3nc4cccnc4c(C)c3c2c1`, the growth with T-47D breast was 14.2%; with MDA-MB-435 melanoma, 108%; in the experiment on SW-620 colon, 91.6%; with MCF7 breast, 1.4% (active); in the experiment with HCT-116 colon, 91.9%; with HCC-2998 colon it was 92.7%. The growth in the experiment with KM12 colon was 72.8%.

`COc1ccccc1S(=O)(=O)Nc1ccc2c3c(cc(-c4cnn(C5CC5)c4)nc13)C(=O)N2C`: the growth with T-47D breast was 69.9%; in the experiment with MDA-MB-435 melanoma, 52.4%; in the experiment with SW-620 colon, 68.5%; in the experiment on MCF7 breast, 29.6%; with HCT-116 colon, 60%; with HCC-2998 colon, 75.4%. In the experiment with KM12 colon, the growth was 56.3%.

For `COc1ccc(C2=NN(C(=O)COc3ccc(Cl)cc3)C(O)(c3cc(F)c(Cl)cc3Cl)C2)cc1` (stereo not given), the growth with T-47D breast was 95.3%; in the experiment on MDA-MB-435 melanoma, 91.7%; in the experiment on SW-620 colon, 100%; in the experiment with HCT-116 colon it was 86.4%; with HCC-2998 colon, 104%; in the experiment with KM12 colon, 89.1%.

In the case of `CC(=O)N[C@@H](CNC(=O)c1cc(NC(=O)c2cc(NC(=O)c3cc(NC(=O)c4nccn4C)cn3C)cn2C)cn1C)CC(=O)Nc1cn(C)c(C(=O)Nc2cc(C(=O)Nc3cc(C(=O)Nc4cc(C(=O)NCCCN(C)CCCNC(=O)c5cccc(C(=O)O)c5)n(C)c4)n(C)c3)n(C)c2)n1`, the growth is 41.5% in the experiment on T-47D breast; 95.5% in the experiment on MDA-MB-435 melanoma; 90.9% with SW-620 colon; 77.8% in the experiment with MCF7 breast; 43.9% in the experiment with HCT-116 colon; 106% in the experiment with HCC-2998 colon. The growth with KM12 colon was 42.6%.

Take `CC(=S)Nc1ccccc1`: the growth in the experiment on T-47D breast was 100%; in the experiment with MDA-MB-435 melanoma, 99.4%; in the experiment on SW-620 colon it was 96.8%; with MCF7 breast it was 95%; in the experiment on HCT-116 colon it was 104%; in the experiment with HCC-2998 colon it was 105%. In the experiment with KM12 colon, the growth was 106%.

As for `COc1ccc(-c2c(C#N)cnc(N)c2-c2nc3cc(C)c(C)cc3[nH]2)cc1`, the growth in the experiment on T-47D breast is 71.7%; in the experiment on MDA-MB-435 melanoma, -5.12% (active); with SW-620 colon, 38.4%; in the experiment on HCT-116 colon, 20.7%; in the experiment on HCC-2998 colon it was 1.45% (active); in the experiment on KM12 colon, 17.2%.

As to `CCC1S/C(=N\N=C(/C)c2cccs2)N(c2ccccc2)C1=O` (stereo not given), the growth was 90.6% in the experiment on T-47D breast; 117% in the experiment on MDA-MB-435 melanoma; 96.1% in the experiment on SW-620 colon; 84.5% in the experiment on MCF7 breast; 90.2% in the experiment with HCT-116 colon; 121% in the experiment on HCC-2998 colon. For the same compound, the growth in the experiment on KM12 colon was 115%.

On to `O=C(O)c1cccc(S(=O)(=O)c2ccccc2)c1`, for which the growth in the experiment with BT-549 breast is 107%; in the experiment on MDA-MB-435 melanoma it was 94.2%; in the experiment on SW-620 colon it was 98.5%; with MCF7 breast, 90.4%; with HCT-116 colon, 109%; with HCC-2998 colon, 104%. Also, in the experiment with KM12 colon, the growth is 97.4%.

Consider `O=C1OC(N(Cc2ccc(Cl)cc2)c2ccccc2)c2ccccc21` (stereo not given), for which the growth in the experiment with T-47D breast was 89.2%; with MDA-MB-435 melanoma, 109%; in the experiment on SW-620 colon it was 101%; in the experiment on MCF7 breast it was 94.9%; in the experiment with HCT-116 colon it was 97%; in the experiment with HCC-2998 colon, 102%. Besides, the growth in the experiment on KM12 colon is 98.2%.

With `O=C(Nc1ccc(F)cc1)Nc1ccc(Br)c(C(F)(F)F)c1`, the growth in the experiment on T-47D breast is -4.72% (active); in the experiment with MDA-MB-435 melanoma, 6.46% (active); with SW-620 colon, 19.8%; in the experiment with HCT-116 colon it was 4.58% (active); in the experiment with HCC-2998 colon, 11.8%; in the experiment on KM12 colon, 13.8%.

Take `COc1ccc(OCC(O)CN2CCN(c3ccc(Cl)cc3)CC2)cc1` (stereo not given): the growth was 78% with T-47D breast; 106% with MDA-MB-435 melanoma; 101% in the experiment with SW-620 colon; 89.2% with MCF7 breast; 91.5% in the experiment with HCT-116 colon; -94.4% (active) in the experiment with HCC-2998 colon. For the same compound, the growth in the experiment on KM12 colon was 98.9%.

For `Oc1ccccc1/C=N/c1ccccn1`, the growth in the experiment on T-47D breast is 95.9%; in the experiment with MDA-MB-435 melanoma it was 122%; in the experiment on SW-620 colon it was 107%; with MCF7 breast, 97.7%; with HCT-116 colon, 103%; in the experiment on HCC-2998 colon, -94.1% (active). In the experiment on KM12 colon, the growth was 113%.

With `CCN(CC)c1ccc(C2CC(c3cc(OC)c(OC)c(OC)c3)=NN2)cc1` (stereo not given), the growth with T-47D breast is 29.9%; in the experiment on MDA-MB-435 melanoma, 21.6%; with SW-620 colon it was 18.4%; with MCF7 breast, 6.88% (active); in the experiment on HCT-116 colon it was 9.61% (active); with HCC-2998 colon, 21.2%. Also, the growth in the experiment with KM12 colon was 11.1%.

Regarding `CC(=O)Nc1ccc([I+]c2ccc([N+](=O)[O-])cc2)cc1`, the growth was 68.1% in the experiment with T-47D breast; 109% with MDA-MB-435 melanoma; 95.1% with SW-620 colon; 94.8% with MCF7 breast; 81% in the experiment with HCT-116 colon; 106% with HCC-2998 colon. Besides, the growth with KM12 colon was 104%.

Turning to `O=C1OC(=O)C2C3CC(c4ccccc43)C12` (stereo not given), the growth with T-47D breast is 103%; in the experiment with MDA-MB-435 melanoma, 104%; in the experiment on SW-620 colon, 101%; with MCF7 breast, 97.7%; with HCT-116 colon, 89.2%; with HCC-2998 colon it was 106%. Besides, in the experiment with KM12 colon, the growth is 105%.

`COC(=O)c1ccc(NC(N)=NCC(C)(C)COc2ccc(C(F)(F)F)cc2)nc1`: the growth in the experiment on T-47D breast was 28.7%; with MDA-MB-435 melanoma it was 58.3%; in the experiment with SW-620 colon it was 27.3%; in the experiment on MCF7 breast, 8.58% (active); with HCT-116 colon it was 0.764% (active); in the experiment on HCC-2998 colon it was 2.3% (active). In addition, the growth in the experiment on KM12 colon was 46.7%.

For the compound `O=C(NOC1OC(CO)C(O)C(O)C1O)Nc1ccccc1` (stereo not given), the growth is 78.7% in the experiment on T-47D breast; 102% with MDA-MB-435 melanoma; 106% with SW-620 colon; 87.9% in the experiment with MCF7 breast; 105% in the experiment on HCT-116 colon; 105% with KM12 colon.

Regarding `CN(C)c1ccc2cc(-c3nc4ccccc4s3)c(N)nc2c1`, the growth in the experiment on T-47D breast was 48.5%; in the experiment with MDA-MB-435 melanoma, 5.06% (active); with SW-620 colon, 43.6%; in the experiment with MCF7 breast it was 19.7%; with HCT-116 colon it was 43.8%; with HCC-2998 colon it was 77.6%. In the experiment on KM12 colon, the growth is 26.9%.

As for `COc1ccc(C2CC(c3cc(Cl)c(C)cc3OC)=NN2c2ccc(S(N)(=O)=O)cc2)cc1OC` (stereo not given), the growth in the experiment on T-47D breast was 77%; in the experiment with MDA-MB-435 melanoma, 95.8%; with SW-620 colon, 93.6%; in the experiment with MCF7 breast it was 80.4%; with HCT-116 colon, 56.7%; in the experiment with HCC-2998 colon, 99.9%. The growth in the experiment with KM12 colon was 91.8%.

In the case of `CC1(C)Cc2c(Br)c(Br)c(Br)c(OCC(O)CN3CCN(c4ccccn4)CC3)c2O1` (stereo not given), the growth in the experiment with T-47D breast was 88.5%; with MDA-MB-435 melanoma, 66.8%; in the experiment with SW-620 colon, 85.5%; in the experiment with MCF7 breast, 67.6%; in the experiment on HCT-116 colon it was 55.5%; in the experiment with HCC-2998 colon it was 92.7%. The growth with KM12 colon was 80.7%.

Consider `S=c1n(CNc2ccc(Cl)nn2)nc(-c2cc(Cl)cc(Cl)c2Cl)n1/N=C/c1ccc(Cl)cc1`, for which the growth in the experiment on T-47D breast is 101%; in the experiment on MDA-MB-435 melanoma it was 89.3%; in the experiment on SW-620 colon it was 103%; in the experiment on MCF7 breast, 87.4%; in the experiment on HCT-116 colon it was 83.8%; in the experiment with HCC-2998 colon, 88.6%. For the same compound, the growth in the experiment with KM12 colon was 97.1%.

Consider `CCCCCCCCCCCC(=O)OCCNC(=O)C[n+]1ccccc1`, for which the growth was 95.3% in the experiment with T-47D breast; 116% in the experiment with SW-620 colon; 97.9% in the experiment with MCF7 breast; 103% in the experiment with HCT-116 colon; 111% in the experiment on HCC-2998 colon; 110% in the experiment with KM12 colon.

Regarding `Cc1cc(Nc2ccc(Cl)c(Cl)c2)nc(N)n1`, the growth in the experiment with T-47D breast was 79.5%; in the experiment on MDA-MB-435 melanoma it was 98.3%; in the experiment on SW-620 colon, 97.7%; in the experiment on HCT-116 colon, 86.4%; in the experiment on HCC-2998 colon it was 113%; with KM12 colon it was 91.3%.

For `COc1ccc(/C(=C/c2cc(OC)c(OC)c(OC)c2)[N+](=O)[O-])cc1`, the growth was 6.27% (active) in the experiment on T-47D breast; 7.21% (active) in the experiment on MDA-MB-435 melanoma; -31% (active) in the experiment with SW-620 colon; 1.7% (active) with MCF7 breast; 11.8% in the experiment with HCT-116 colon; 91.5% with HCC-2998 colon. Besides, the growth in the experiment on KM12 colon is 15.5%.

The values above are taken from PubChem BioAssay (NCI).
